Jurkat NFkB inh: inhibitors of the PMA/ionomycin-induced NF-kB reporter in Jurkat cells. AID 435003. 0.53% of 330,000 active. inhibition, % at 4 µM. PMA/ionomycin-induced NF-kB luciferase reporter, luminescence; in the data active = inhibition above about 50%
NTR1 agonist: NTR1 (human) agonism; P30989; NTR1-U2OS beta-arrestin-GFP spot imaging, agonist mode; activation, % at 20 µM; 0.17% of 330,000 active; AID 493036;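 active = activation at or above 40% of the spot to cytoplasm intensity ratio, with at least 20 cells analyzed; inconclusive = wells under 20 cells, flagged as cytotoxic or low count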;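 note: 0% = DMSO without peptide and 100% = 100 nM NTR1 peptide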
Mdm2 MdmX PPI: disrupts the human Mdm2-MdmX interaction; 3% of 330,000 active; inhibition, % at 8 µM; O15151+Q00987; SaOS-2 split-luciferase Mdm2/MdmX complementation, luminescence; AID 485346;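 active = inhibition of at least 50% at 8 µM in the primary screen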
Target sequence (O15151 whole entry, looked up): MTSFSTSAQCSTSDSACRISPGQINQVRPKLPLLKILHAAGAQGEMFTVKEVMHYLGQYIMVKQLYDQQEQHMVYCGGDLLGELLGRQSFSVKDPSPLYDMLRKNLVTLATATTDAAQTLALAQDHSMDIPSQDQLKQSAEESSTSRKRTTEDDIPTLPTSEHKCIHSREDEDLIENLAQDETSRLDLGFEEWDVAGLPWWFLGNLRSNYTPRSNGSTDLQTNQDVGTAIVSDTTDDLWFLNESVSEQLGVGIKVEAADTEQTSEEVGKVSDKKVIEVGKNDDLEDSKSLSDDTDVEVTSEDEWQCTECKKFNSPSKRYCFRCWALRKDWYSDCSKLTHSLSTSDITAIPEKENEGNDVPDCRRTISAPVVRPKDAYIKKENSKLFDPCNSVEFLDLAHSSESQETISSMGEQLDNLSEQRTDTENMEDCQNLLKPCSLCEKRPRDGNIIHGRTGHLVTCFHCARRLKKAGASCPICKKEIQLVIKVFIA
Target sequence (Q00987 whole entry, looked up): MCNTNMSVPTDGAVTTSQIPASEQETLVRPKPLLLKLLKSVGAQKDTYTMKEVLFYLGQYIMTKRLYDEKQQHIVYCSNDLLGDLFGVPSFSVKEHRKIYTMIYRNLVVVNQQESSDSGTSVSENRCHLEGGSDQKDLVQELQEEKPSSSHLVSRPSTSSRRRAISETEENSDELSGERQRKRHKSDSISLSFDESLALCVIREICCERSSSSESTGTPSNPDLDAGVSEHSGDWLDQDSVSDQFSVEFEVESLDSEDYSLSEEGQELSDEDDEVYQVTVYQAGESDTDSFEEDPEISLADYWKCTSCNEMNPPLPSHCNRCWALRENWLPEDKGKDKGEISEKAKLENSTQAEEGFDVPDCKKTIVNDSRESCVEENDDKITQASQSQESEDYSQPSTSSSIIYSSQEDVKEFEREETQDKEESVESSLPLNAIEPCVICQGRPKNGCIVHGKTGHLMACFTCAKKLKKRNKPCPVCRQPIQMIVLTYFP
697 NFkB inh: inhibitors of the PMA/ionomycin-induced NF-kB reporter in 697 B cells; 697 B-cell NF-kB luciferase reporter, 16 h; inhibition, % at 4 µM; 0.33% of 330,000 active; AID 435022; in the data active = inhibition above about 35%
Beta cell apopt: blocks beta cell apoptosis; AID 435005; protection from apoptosis, % (concentration not given with the values); 0.8% of 300,000 active; INS-1E cytokine-induced death, ATP luminescence, 48 h; percent of positive-control rescue, neutral wells zero;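 active = Every replicate reaches about 75%, or at least half do and their mean reaches it too, limit read from the data; inconclusive = At least half of replicates reach the limit but their mean does not; inactive = Under half of replicates reach the limit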;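 note: 0% = cytokine-treated negative control wells and 100% = positive control rescue; higher means more ATP so stronger rescue from cytokine killing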
A1 inh: inhibitors of the anti-apoptotic protein A1, read as caspase activation; AID 2462; MEF A1-2A-BIM cells, Caspase-Glo 3/7 luminescence, 3 h; percent of clofoctol response, vehicle zero; caspase activation, % (test concentration not listed); 0.066% of 330,000 active;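 active = over half of replicate activation scores above 10%, or exactly half above 10 with the replicate mean above 10; inconclusive = replicate mean below 10 yet half the replicates above 10; inactive = over half of replicates below 10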
Mdm2 MdmX conf: human Mdm2/MdmX binding inhibition, confirmed; shares compounds with Mdm2 MdmX PPI; inhibition, % at 8 µM; 55% of 10,000 active; luminescent assay; in the data active = inhibition above about 40%
FLuc counter: inhibits full-length luciferase, flagging false Mdm2/MdmX hits | shares compounds with Mdm2 MdmX PPI | SaOS-2 full-length luciferase counterscreen, luminescence | inhibition, % at 8 µM | 77% of 6,200 active;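 active = mean inhibition at 8 µM reaching about 37%, which flags the compound as non-specific, limit read from the data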;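 note: p53-null SaOS-2 cells with luciferase driven by a doxycycline-inducible promoter; compound on cells about two nights before reading with doxycycline added after day one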
* = called active by the depositor. Rows were chosen to be rich in hits. Some 3.8% of all compounds tested hit in one or more screens of this group.

For COc1ccccc1N1CCN(Cc2cc(Br)c(O)c3ncccc23)CC1 the results were Jurkat NFkB inh 47.0, NTR1 agonist 4.9, Mdm2 MdmX PPI 60.9*, 697 NFkB inh -111.2, Beta cell apopt 102.1*, A1 inh -0.4, Mdm2 MdmX conf 59.9* and FLuc counter 59.8*.
`NC(=O)C1CCCN(CC(=O)Nc2cc(S(=O)(=O)N3CCOCC3)ccc2N2CCCC2)C1` (centres undefined) gave Jurkat NFkB inh 3.9, NTR1 agonist -1.7, Mdm2 MdmX PPI -20.1, 697 NFkB inh 1.4, Beta cell apopt 1.4 and A1 inh 0.7.
`Oc1c(I)cc(I)c2cccnc12` gave Jurkat NFkB inh 14.4, NTR1 agonist 2.6, Mdm2 MdmX PPI 92.5*, 697 NFkB inh -12.6, Mdm2 MdmX conf 71.8* and FLuc counter 39.4*.
`O=C(c1ccc(C(F)(F)F)cc1)N1CCC(=O)N(C(COCc2ccccc2)Cc2ccccc2)CC1` (centres undefined) gave Jurkat NFkB inh 23.7, NTR1 agonist 11.3, Mdm2 MdmX PPI 23.2, 697 NFkB inh 12.0, Beta cell apopt -2.3 and A1 inh 1.0.
`COc1ccc(OCC(O)Cn2c(=N)n(Cc3ccccc3)c3ccccc32)cc1` (centres undefined) gave Jurkat NFkB inh 26.5, NTR1 agonist 2.3, Mdm2 MdmX PPI 53.7*, 697 NFkB inh -12.7, Beta cell apopt 28.5, A1 inh 0.0, Mdm2 MdmX conf 43.2* and FLuc counter 65.3*.
For COc1ccc(CCNC(=O)Nc2cccs2)c(OC)c1 the results were Jurkat NFkB inh -1.2, NTR1 agonist 0.1, Mdm2 MdmX PPI 10.9, 697 NFkB inh 4.0, Beta cell apopt -8.9 and A1 inh -0.8.
Screening O=C(NCCCc1ccccc1)c1cccc(Br)c1 returned Jurkat NFkB inh -3.2, NTR1 agonist -1.2, Mdm2 MdmX PPI 11.3, 697 NFkB inh -8.9, Beta cell apopt 0.9 and A1 inh 0.4.
Screening COc1cc(CNC(C)(C)CO)cc(Br)c1OCc1ccccc1 returned Jurkat NFkB inh 15.0, NTR1 agonist 0.1, Mdm2 MdmX PPI -3.6, 697 NFkB inh -1.0, Beta cell apopt 0.1 and A1 inh 0.5.
`Cc1ccc(C)c(N2CCN(CCCNC(=O)CCC(=O)N3CCOc4ccc(Cl)cc43)CC2)c1` gave Jurkat NFkB inh 20.7, NTR1 agonist 36.0, Mdm2 MdmX PPI 78.0*, 697 NFkB inh -20.8, Beta cell apopt 6.4, A1 inh 0.7, Mdm2 MdmX conf 42.6* and FLuc counter 55.8*.
Screening Cc1cccc(-n2ncc3c(N(C)C4CCCCC4)ncnc32)c1 returned Jurkat NFkB inh 27.2, NTR1 agonist 13.6, Mdm2 MdmX PPI 90.1*, 697 NFkB inh -79.2, A1 inh -6.1, Mdm2 MdmX conf 87.0* and FLuc counter 84.5*.
Screening Nc1nsc2ccccc12 returned Jurkat NFkB inh -0.9, NTR1 agonist 0.0, Mdm2 MdmX PPI 61.2*, 697 NFkB inh -6.3, Beta cell apopt -11.5, A1 inh -0.1 and Mdm2 MdmX conf 26.3.
For COc1cc(OC)cc(-c2nnc(NC(=O)c3ccc4c(c3)OCCO4)o2)c1 the results were Jurkat NFkB inh -0.4, NTR1 agonist 1.1, Mdm2 MdmX PPI 52.8*, 697 NFkB inh -6.3, A1 inh -0.5 and Mdm2 MdmX conf 25.0.
`COc1cc(SC)ccc1C(=O)Nc1ncc(Cl)cc1Cl` gave Jurkat NFkB inh -96.7, NTR1 agonist -0.4, Mdm2 MdmX PPI -153.8, 697 NFkB inh -54.1, Beta cell apopt 1.1 and A1 inh -1.8.
For CNCc1ccccc1Sc1cccc2ccccc12 the results were Jurkat NFkB inh 38.3, NTR1 agonist 1.2, Mdm2 MdmX PPI 33.9, 697 NFkB inh -0.5, Beta cell apopt 12.8 and A1 inh 0.2.
For CC(C)C[C@H](NC(=O)c1nc[nH]c1C(=O)NC(c1ccccc1)c1ccccc1)C(=O)OCc1ccccc1 the results were Jurkat NFkB inh 24.2, NTR1 agonist 8.7, Mdm2 MdmX PPI 51.3*, 697 NFkB inh 13.8, Beta cell apopt -9.2, A1 inh 2.4 and Mdm2 MdmX conf 11.2.

Screening results from PubChem.
